# Assay outcomes deposited in PubChem by National Center for Advancing Translational Sciences (NCATS).
# AmpC detergent = qHTS Inhibitors of AmpC Beta-Lactamase (assay with detergent); P00811; AmpC hydrolysis of nitrocefin, absorbance 480 nm, 0.01% Triton; Potency, µM (doses to about 114 µM), without a hit: at the top dose activity change, negative = inhibition, hits mostly inhibitors; 370,000 tested, 0.041% active; AID 485294, 2010;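 further: 0% = no-compound wells and -100% = no-enzyme wells; nearly all actives have a fitted effect of over 25% in size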
# Target sequence (P00811 whole entry, looked up): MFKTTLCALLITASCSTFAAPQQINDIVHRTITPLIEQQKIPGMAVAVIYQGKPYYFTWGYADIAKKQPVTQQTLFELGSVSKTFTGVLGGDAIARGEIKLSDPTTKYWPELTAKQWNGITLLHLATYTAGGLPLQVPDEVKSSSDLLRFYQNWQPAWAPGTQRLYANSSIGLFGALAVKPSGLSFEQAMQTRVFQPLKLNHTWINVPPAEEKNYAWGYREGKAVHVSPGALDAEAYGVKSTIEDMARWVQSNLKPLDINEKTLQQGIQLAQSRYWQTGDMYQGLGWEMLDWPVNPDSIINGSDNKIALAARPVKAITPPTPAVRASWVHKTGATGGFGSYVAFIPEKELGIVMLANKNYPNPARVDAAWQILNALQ
#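 20 mM phosphate pH 7.0 + 0.01% (detergent screen) or 0.0001% Triton X-100; 5.3 nM AmpC reagent; cpd preinc 15 min RT; nitrocefin (800 uM stock) to start; A480 q20 s × 4 min; Activity was normalised to no-enzyme and no-compound control wells.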
# SARS PLP yeast = qHTS of Yeast-based Assay for SARS-CoV PLP | S. cerevisiae expressing SARS-CoV PLpro, growth rescue | Potency, µM (highest dose often 32.9 µM), for the others: at the top dose activity, positive = growth rescue, actives largely listed as activators | 330,000 tested, 0.19% active | AID 485353, 2010; calls by dose curve; further: 0% is about no effect; nearly all actives have a fitted effect of over 55% in size
# AmpC inh no detg = qHTS Inhibitors of AmpC Beta-Lactamase (assay without detergent) | AID 485341, 2010 | Potency, µM (top dose mostly 57.1 µM), without a hit: top-dose activity change, negative = inhibition, usual class: inhibitors | P00811 | 330,000 tested, 0.52% active | AmpC nitrocefin hydrolysis, absorbance 480 nm, 0.0001% Triton;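 further: plate controls were no compound for no effect and no enzyme for full effect; nearly all actives have a fitted effect of over 20% in size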
#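 20 mM phosphate pH 7.0 + 0.01% (detergent screen) or 0.0001% Triton X-100; 5.3 nM AmpC reagent; cpd preinc 15 min RT; nitrocefin (800 uM stock) to start; A480 q20 s × 4 min; Activity was normalised to no-enzyme and no-compound control wells.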
# Sm TGR inh = qHTS Assay for the Inhibitors of Schistosoma Mansoni Peroxiredoxins; Schistosoma mansoni thioredoxin glutathione reductase (TGR), Q962Y6; purified TGR, DTNB reduction, TNB absorbance 405 nm; Potency, µM (top dose mostly 114 µM), for inactives: at the top dose activity change, negative = inhibition, most hits filed as inhibitors; 360,000 tested, 3% active; further: on the % scale 0 is the no-effect control and ±100 the full control effect; nearly all actives have a fitted effect of over 60% in size
#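 First, TGR (20 nM dispensed) and NADPH were mixed with compound. Second, a 15 min room-temperature incubation followed. Third, further NADPH and then DTNB were added to start the reaction. Finally, TNB absorbance was monitored kinetically.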
# Pf growth 48h = Primary qHTS for delayed death inhibitors of the malarial parasite plastid, 48 hour incubation | P. falciparum luciferase growth in erythrocytes, 48 h | Potency, µM (doses to about 28.7 µM), for the others: at the top dose activity change, negative = inhibition, hits mostly inhibitors | AID 504832, 2011 | 310,000 tested, 5.9% active; further: on the % scale 0 is the no-effect control and ±100 the full control effect
#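 Erythrocytes infected with P. falciparum carrying an integrated firefly luciferase reporter (2% hematocrit, 0.1% parasitemia final) were exposed to compounds in RPMI 1640 with 0.5% Albumax at 37 C, 5% CO2. Growth inhibition was scored as reduced luminescence.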
# Pf growth 96h = Primary qHTS for delayed death inhibitors of the malarial parasite plastid, 96 hour incubation | P. falciparum luciferase reporter growth, 96 h | Potency, µM (series often up to 28.7 µM), inactives show at the top dose activity change, negative = inhibition, usual class: inhibitors | 320,000 tested, 6.9% active | AID 504834, 2011; further: on the % scale 0 is the no-effect control and ±100 the full control effect
#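 P. falciparum expressing integrated firefly luciferase, in erythrocytes at 2% hematocrit, 0.05% parasitemia, incubated with compounds 96 h at 37 C, 5% CO2. Growth inhibition read as loss of luminescence; two-generation exposure targets delayed-death apicoplast inhibitors.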
# An asterisk follows results filed as active; ? = inconclusive; · = no result given; [ ] = remark or other dose. An excerpt weighted towards active compounds, which were near 12% of everything screened. Unless noted, the call rests on the fitted dose curve; in most records, active means well fitted curve in the direction sought with a large enough effect; inconclusive means small, poorly fitted or top-dose-only effect, or another doubt; inactive means no such curve, though single readings can be large; an effect the other way counts as inactive or inconclusive. Potency means the concentration at half of the fitted maximal effect.
SMILES,AmpC detergent,SARS PLP yeast,AmpC inh no detg,Sm TGR inh,Pf growth 48h,Pf growth 96h
CCCSc1ncc(Cl)c(C(=O)Nc2c(C(=O)Nc3ccc(C)cc3)oc3ccccc23)n1,1.5%,·,·,4.3%,·,·
Cc1ccc2c(C)c(C(=O)Nc3ccc(S(=O)(=O)Nc4onc(C)c4C)cc3)oc2c1,-13.8%,13.7%,-31.3%,-18.0%,11.8%,9.28µM*
CC1CCN(C(=O)CN(Cc2ccc(F)cc2)S(C)(=O)=O)CC1,-4.2%,1.4%,5.1%,0.3%,-2.1%,-12.1%
COc1cc(OC)nc(-n2ncc(Br)c(Br)c2=O)n1,-4.7%,-57.2%,-22.2%,1.78µM*,?,13.1µM*
CC(=O)c1ccc(N2CCN(C(=O)C3CCCN3S(=O)(=O)c3cccc4nsnc34)CC2)cc1 (configuration not stated),0.1%,1.0%,-13.5%,-2.0%,?,13.1µM*
Cc1cc(C)nc(NS(=O)(=O)c2ccc(NC(=O)Cn3c(=O)oc4ccccc43)cc2)n1,-12.6%,-2.0%,-31.5%,0.0%,·,6.57µM*
CCOc1ccc(Oc2c(/C=N/NC(=O)C3CC3)c(C)nn2-c2ccccc2)cc1,?,-15.4%,50.4%,-11.5%,3.29µM*,?
O=C(c1cccc(C(F)(F)F)c1)C1CCCN(C(=O)CCCn2cncn2)C1 (configuration not stated),6.8%,-1.4%,42.0%,0.0%,40.2%,?
COc1ccc(S(=O)(=O)NCc2ccccn2)c(C)c1C,?,0.5%,-5.8%,-15.5%,3.0%,6.7%
CCOC(=O)c1c(C)[nH]c(C=Nc2ccc(OC)cc2)c1O,-12.3%,-16.3%,-24.7%,-16.6%,-21.0%,14.7µM*
N#CC(=C=[N-])c1nc2ccccc2nc1-[n+]1cccc(NC(=O)c2cccs2)c1,4.1%,0.3%,-6.1%,39.8µM*,-10.0%,-3.8%
COc1ccc(C)cc1NC(=O)N1CCN(S(=O)(=O)c2ccc3c(ccn3C)c2)CC1,8.5%,·,·,8.0%,·,·
COc1cccc(-c2c(NC(=O)c3ccco3)n(-c3ccc(C)cc3)nc(C)c2=O)c1,?,5.3%,-1.6%,79.4µM*,-10.1%,-4.3%
CCOc1cccc(OCCCn2c(-c3ccc(Br)cc3)nc3ccccc3c2=O)c1,-9.5%,·,·,1.0%,·,·
COc1ccc(/C=C/C(=O)NC(C)C)cc1Br,3.7%,-2.0%,-12.5%,4.1%,?,?
COc1cc(Nc2nc3ccccc3c3nnc(C)n23)cc(OC)c1,7.8%,·,·,-2.9%,·,·
c1coc(CNc2ncnc3nc[nH]c23)c1,-9.9%,0.3%,-16.9%,-7.2%,-8.0%,9.28µM*
CCn1c(C(=O)Nc2c(C)cccc2C)cc2sc(Cl)cc21,-0.6%,·,·,-5.0%,·,·
Cc1ccc(C(=O)CSc2nnc3n2CCCCC3)s1,-6.3%,-8.1%,-2.8%,-8.7%,183.8%,181.9%
COc1ccc(CN2CCC(CO)(Cc3ccccc3C(F)(F)F)CC2)c(F)c1,6.6%,-0.4%,42.3%,5.3%,4.65µM*,?
Cc1ccc(N2C(=O)CSCC2=O)cc1,?,9.1%,-14.9%,3.2%,-6.3%,·
O=C(Nc1cccc(F)c1)C1CCCN(S(=O)(=O)c2cccc3cccnc23)C1 (configuration not stated),2.2%,-1.0%,-18.1%,12.2%,9.28µM*,?
CCOCCCNC(=O)Cn1nc(C)n2c(cc3cc(C)ccc32)c1=O,-4.0%,·,·,2.9%,·,·
O=C1C2C(c3ccccc3)CC=CC2[C@H](c2ccc3ccccc3c2)N1Cc1ccccc1 (some centres not stated),2.2%,-2.2%,-22.4%,-17.9%,?,?
CC(=O)O/N=C/c1c(N2CCOCC2)n(C)c2ccccc12,-4.4%,-22.5%,0.7%,1.1%,3.7µM*,3.7µM*
SMILES,AmpC detergent,SARS PLP yeast,AmpC inh no detg,Sm TGR inh,Pf growth 48h,Pf growth 96h
COC(=O)CC1Oc2ccc(C)cc2NC1=O (configuration not stated),?,0.6%,-10.3%,-11.9%,·,9.28µM*
O=C(c1ccco1)N1c2ccccc2Sc2ccccc21,-1.1%,-50.1%,-13.6%,?,?,17.9%
COc1ccc(C)cc1S(=O)(=O)NCC(c1ccc2c(c1)OCO2)N1CCOCC1 (configuration not stated),?,8.4%,30.8%,-3.3%,-10.7%,-13.5%
Cc1nc(C)n(CC(C)C(=O)N2CCN(S(=O)(=O)c3ccccc3)CC2)n1 (configuration not stated),1.2%,29.1%,9.9%,10.2%,?,-29.0%
CCC1CCCCN1CCNS(=O)(=O)c1ccc2c(c1)oc(=O)n2C (configuration not stated),-0.1%,2.8%,-16.4%,-1.2%,9.9%,-20.5%
Cc1ccc(C(C(=O)NC2CCCCC2)N(Cc2ccco2)C(=O)Cc2c[nH]c3ccccc23)o1 (configuration not stated),-4.2%,-5.7%,-52.1%,0.7%,13.1µM*,?
O=C1C2C3C=CC(C3)C2C(=O)N1c1nc2ccccc2s1 (configuration not stated),?,5.0%,-7.9%,-4.4%,22.7%,8.28µM*
CCCN(c1ccccc1CC)S(=O)(=O)c1ccc2c(c1)CC(C)N2C(=O)C1CC1 (configuration not stated),3.9%,·,·,4.1%,·,·
Cc1cc(C)cc(NC(=O)C2C3C=CC(O3)C2C(=O)O)c1 (configuration not stated),3.3%,-13.5%,-10.9%,-34.1%,0.7%,6.9%
COc1ccc(NC(=O)c2c(C)oc3ccc(O)c(CN4CCN(Cc5ccccc5)CC4)c23)cc1,-5.3%,·,·,9.4%,·,·
